Results as given in PubChem BioAssay AID1479144 (National Center for Advancing Translational Sciences (NCATS), 2020).
Results filed as inconclusive are left out. Entries that show only a call come without a potency. Calls of active or inactive are those of the source. Calls come from the whole dose curve.

Assay: Confirmatory qHTS for Vero E6 cytotoxicity: counterscreen for inhibitors of SARS-S pseudo-typed particle cell entry
Details: cell viability; series mostly up to 57.1 µM

Structure (SMILES) | Potency
C=CC1(C)CC(=O)C2(O)C(C)(O1)C(OC(C)=O)C(OC(=O)CCN(C)C)C1C(C)(C)CCC(O)C12C (stereo not drawn) | inactive
CN1CCC(=C2c3ccccc3C=Cc3ccccc32)CC1 | inactive
CCCCN=C(N)N=C(N)N | inactive
Cc1nnc(C(=O)NC(C)(C)c2nc(C(=O)NCc3ccc(F)cc3)c(O)c(=O)n2C)o1 | inactive
CC(C)C[C@H](NC(=O)[C@H](CCc1ccccc1)NC(=O)CN1CCOCC1)C(=O)N[C@@H](Cc1ccccc1)C(=O)N[C@@H](CC(C)C)C(=O)[C@@]1(C)CO1 | 0.681 µM (active)
CN(C)CCOC(c1ccccc1)c1ccc(Br)cc1 (stereo not drawn) | inactive
CC(C)(C)C(=O)OCOP(=O)(COCCn1cnc2c(N)ncnc21)OCOC(=O)C(C)(C)C | inactive
CN1CC[C@H](CN2c3ccccc3Sc3ccccc32)C1 | inactive
CCC(C)(C)C(=O)O[C@H]1C[C@@H](C)C=C2C=C[C@H](C)[C@H](CC[C@@H]3C[C@@H](O)CC(=O)O3)[C@H]21 | 5.41 µM (active)
COc1cccc2c1C(=O)c1c(O)c3c(c(O)c1C2=O)C[C@@](O)(C(C)=O)C[C@@H]3O[C@H]1C[C@H](N)[C@H](O)[C@H](C)O1 | 13.6 µM (active)
COC(=O)C1=C(C)NC(C)=C(C(=O)OCC(C)C)C1c1ccccc1[N+](=O)[O-] (stereo not drawn) | 27.1 µM (active)
CCN1CCN(Cc2ccc(Nc3ncc(F)c(-c4cc(F)c5nc(C)n(C(C)C)c5c4)n3)nc2)CC1 | inactive
CC(=O)N1CCN(c2ccc(OC[C@H]3CO[C@](Cn4ccnc4)(c4ccc(Cl)cc4Cl)O3)cc2)CC1 | inactive
